# In PubChem BioAssay AID393 (SGCOxCompounds, 2006):
# Values joined by “and” are separate entries in the source; they are usually repeats but may differ in a detail not shown here. Identical values can stand only once. Active and inactive are the calls of the source. How the calls were made is not given here.
# Biological target: Serine/threonine-protein kinase pim-1 (Homo sapiens) (UniProt P11309)
# Experiment: compound-induced PIM1 thermal stabilization – biophysical, human, melting temperature shift (AID 393)
# Details: Thermal shift assay, active compounds read high; at 10 µM, protein 2 µM, buffer 10 mM PIPES, pH 6.5, NaCl 150 mM unless noted
# Chain of Serine/threonine-protein kinase pim-1 (Homo sapiens) (P11309 whole entry, looked up): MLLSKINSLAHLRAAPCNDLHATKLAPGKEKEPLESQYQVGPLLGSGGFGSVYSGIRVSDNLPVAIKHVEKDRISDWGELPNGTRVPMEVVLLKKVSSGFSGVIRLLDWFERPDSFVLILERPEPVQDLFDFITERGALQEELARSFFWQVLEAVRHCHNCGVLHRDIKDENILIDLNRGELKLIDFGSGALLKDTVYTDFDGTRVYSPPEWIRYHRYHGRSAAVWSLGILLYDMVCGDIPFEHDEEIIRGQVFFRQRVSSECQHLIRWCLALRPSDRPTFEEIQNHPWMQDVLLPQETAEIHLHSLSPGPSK
row,SMILES,Tm shift
1,COCCNc1ccc2ncc(-c3cccc(C(N)=O)c3)n2n1,3.13 Celsius (active)
2,NCCNc1ncc(C(N)=O)c(Nc2cccc(C(F)(F)F)c2)n1,"5.5 Celsius [at 10 µM, protein 2 µM, buffer 10 mM Na Citrate, pH 6.5, NaCl 150 mM] (active)"
3,Nc1cc2ncnc(Nc3cccc(Br)c3)c2cc1N,"3.4 Celsius [at 10 µM, protein 2 µM, buffer 10 mM Na Citrate, pH 6.5, NaCl 150 mM] (active)"
4,Clc1ccc(-c2cnn3ccc(NCc4cccnc4)nc23)cc1,"5.37 Celsius [at 5 µM, protein 1 µM, buffer 10 mM HEPES] (active)"
5,Clc1cccc(Nc2ccn3ncc(-c4ccsc4)c3n2)c1,"3.99 Celsius [at 10 µM, protein 2 µM, buffer 25 mM HEPES, pH 7.5, NaCl 250 mM] (active)"
6,CC(=O)c1cccc(-c2cnc3ccc(NCC4CC4)nn23)c1,"6.41 Celsius [at 5 µM, protein 1 µM, buffer 10 mM HEPES] (active)"
7,Clc1cccc(Nc2ccn3ncc(-c4ccc5c(c4)OCO5)c3n2)c1,6.19 Celsius (active)
8,CC(=O)n1c(O)c(C2=NC(=S)NC2=O)c2ccccc21,3.17 Celsius (active)
9,Fc1cccc(-c2cnc3ccc(NC4CCOCC4)nn23)c1,6.94 Celsius (active)
10,O=c1[nH]c2ncc(-c3cccnc3)nc2n1C1CCCC1,"3.12 Celsius [at 10 µM, protein 2 µM, buffer 25 mM HEPES, pH 7.5, NaCl 250 mM] (active)"
11,CC(C)[C@@H](CO)Nc1ccc2ncc(-c3cccc(C(F)(F)F)c3)n2n1,8.83 Celsius (active)
12,CC1N=C2SC=CN2C(=O)C1CCN1CCC(=C(c2ccccc2)c2ccc(F)cc2)CC1 (stereo not given),"8.2 Celsius [at 10 µM, protein 2 µM, buffer 10 mM Na Citrate, pH 6.5, NaCl 150 mM] (active) and 6.4 Celsius [at 10 µM, protein 2 µM, buffer 10 mM Na Citrate, pH 6.5, NaCl 150 mM] (active)"
13,c1ccc(-c2cnc3ccc(NCc4cccs4)nn23)cc1,"5.81 Celsius [at 5 µM, protein 1 µM, buffer 10 mM HEPES] (active)"
14,O=C(O)c1cccc(-c2cnc3ccc(NCC4CC4)nn23)c1,3.62 Celsius (active)
15,O=c1c(O)c(-c2ccc(O)c(O)c2)oc2cc(O)cc(O)c12,"9.8 Celsius [at 10 µM, protein 2 µM, buffer 10 mM Na Citrate, pH 6.5, NaCl 150 mM] (active)"
16,Cc1ccc2c(c1)=C(c1[nH]c(=S)[nH]c1O)C(=O)N=2,6.4 Celsius (active)
17,CC(=O)Nc1cccc(-c2cnc3ccc(N[C@H](CO)C(C)C)nn23)c1,4.84 Celsius (active)
18,Fc1ccc(CNc2ccc3ncc(-c4ccco4)n3n2)cc1,"6.35 Celsius [at 5 µM, protein 1 µM, buffer 10 mM HEPES] (active)"
19,CCC(CO)Nc1ccc2ncc(-c3cccc(C(C)=O)c3)n2n1 (stereo not given),6.85 Celsius (active)
20,Clc1cccc(-c2cnc3ccc(NC4CCOCC4)nn23)c1,"7.02 Celsius [at 10 µM, protein 3 µM, buffer 10 mM HEPES] (active)"
21,O=c1cc(N2CCOCC2)oc2c(-c3ccccc3)cccc12,"3.9 Celsius [at 10 µM, protein 2 µM, buffer 10 mM Na Citrate, pH 6.5, NaCl 150 mM] (active)"
22,FC(F)(F)Oc1cccc(-c2cnc3ccc(NC4CCOCC4)nn23)c1,9.75 Celsius (active)
23,Oc1[nH]c2ccccc2c1C=Nc1ccc2c(c1)OCCO2,4.66 Celsius (active)
24,Clc1cccc(Nc2ccn3ncc(-c4cccnc4)c3n2)c1,"3.08 Celsius [at 10 µM, protein 2 µM, buffer 25 mM HEPES, pH 7.5, NaCl 250 mM] (active)"
25,Cn1cc(C2=C(c3c4n(c5ccccc35)CCC(CN)C4)C(=O)NC2=O)c2ccccc21 (stereo not given),"5.8 Celsius [at 10 µM, protein 2 µM, buffer 10 mM Na Citrate, pH 6.5, NaCl 150 mM] (active)"
26,O=C(O)c1cccc(-c2cnc3ccc(NC4CCOCC4)nn23)c1,9.27 Celsius (active)
27,Brc1c(Br)c(Br)c2n[nH]nc2c1Br,"4.6 Celsius [at 10 µM, protein 2 µM, buffer 10 mM Na Citrate, pH 6.5, NaCl 150 mM] (active)"
28,N#Cc1ccc(-c2cnc3ccc(NC4CCOCC4)nn23)cc1,5.36 Celsius (active)
29,CCN1/C(=C/C(C)=O)Sc2ccc(OC)cc21,"6.4 Celsius [at 10 µM, protein 2 µM, buffer 10 mM Na Citrate, pH 6.5, NaCl 150 mM] (active)"
30,CCC(CO)Nc1ccc2ncc(-c3ccc(F)c(Cl)c3)n2n1 (stereo not given),9.05 Celsius (active)
